# Pf growth 96h – P. falciparum growth inhibition at 96 hours; P. falciparum luciferase reporter growth, 96 h; Potency, µM (series often up to 28.7 µM), usual class: inhibitors; 6.9% of 320,000 active; AID 504834
#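 P. falciparum expressing integrated firefly luciferase grown in erythrocytes (2% hematocrit, 0.05% parasitemia final) with compounds for 96 hours at 37 C, 5% CO2. Growth inhibition read as loss of luminescence after adding luciferase detection reagent.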
# HCMV antiviral – human cytomegalovirus inhibition; HFF cells, HCMV-luciferase reporter, 72 h; active compounds read low; 4.5% of 410,000 active; AID 1259415; activity change, negative = inhibition, % at 57.5 µM; in the data active = activity change below about -60%; inconclusive = no clear call, values can overlap the other calls; inactive = above about -39%
#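 Steps: HFFs plated, 16 h 37C; compounds added; HCMV-luciferase added to MOI 1 PFU/cell; 72 h 37C; OneGlo reagent, 5 min room temperature; luminescence read, normalized to controls.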
# Giardia FBPA inh – inhibitors of Giardia lamblia fructose-1,6-bisphosphate aldolase. 0.71% of 290,000 active. AID 2451. A8B2U2. Potency, µM (top dose mostly 59.6 µM), usual class: inhibitors. purified Giardia FBPA; note: nearly all actives have a fitted effect of over 55% in size
# Target sequence (A8B2U2 whole entry, looked up): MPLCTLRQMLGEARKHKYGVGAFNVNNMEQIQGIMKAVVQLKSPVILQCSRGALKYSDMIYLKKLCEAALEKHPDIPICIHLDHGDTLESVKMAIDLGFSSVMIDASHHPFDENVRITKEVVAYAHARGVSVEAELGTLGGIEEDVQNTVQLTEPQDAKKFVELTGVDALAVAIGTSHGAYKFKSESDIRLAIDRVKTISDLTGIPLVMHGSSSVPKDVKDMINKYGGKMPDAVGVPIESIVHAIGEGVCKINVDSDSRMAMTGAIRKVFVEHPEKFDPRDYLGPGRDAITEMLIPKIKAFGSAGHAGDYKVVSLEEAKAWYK
#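 40 nM FBPA preincubated 10 min at RT with compound (up to 57.5 uM final), then substrate plus GAPDH/TPI/NAD/arsenate coupling and diaphorase/resazurin added. Fluorescence read after 20 min at RT, 525/598 nm.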
# Pf growth 48h – inhibits P. falciparum growth in the first generation, 48 h; P. falciparum luciferase growth in erythrocytes, 48 h; Potency, µM (highest dose often 28.7 µM), actives largely listed as inhibitors; 5.9% of 310,000 active
#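 Luciferase-expressing P. falciparum in infected erythrocytes (2% hematocrit, 0.1% parasitemia final) in RPMI 1640/0.5% Albumax were exposed to compound for 48 hours at 37 C, 5% CO2; growth read as luminescence.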
# Sm TGR inh – blocks Schistosoma mansoni thioredoxin glutathione reductase | Q962Y6 | purified TGR, DTNB reduction, TNB absorbance 405 nm | Potency, µM (series often up to 114 µM), usual class: inhibitors | 3% of 360,000 active | AID 485364; note: nearly all actives have a fitted effect of over 60% in size
#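 Kinetic colorimetric format: TGR-catalysed, NADPH-driven DTNB reduction monitored via TNB absorbance. Enzyme dispensed at 20 nM; compound exposure 15 min at room temperature before reaction start.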
# Hits are given with their value; . = inactive; ? = inconclusive; / = no result given. In the library only some 14% were active in any assay of this set; here they are far more common. Unless noted, calls come from the whole dose curve; as a rule, active = well fitted curve in the direction sought with a large enough effect; inconclusive = small, poorly fitted or top-dose-only effect, or another doubt; inactive = no such curve, though single readings can be large; an effect the other way counts as inactive or inconclusive.
SMILES,Pf growth 96h,HCMV antiviral,Giardia FBPA inh,Pf growth 48h,Sm TGR inh
O=C(NCc1ccc2c(c1)OCO2)c1ccc(COc2cc(Cl)ccc2Cl)o1,6.6µM,.,.,/,.
CCS(=O)(=O)c1ccc(O)c(Nc2cc(C)nc(SC)n2)c1,/,.,/,/,.
CN1C(=O)/C(=C\C(=O)c2cccs2)c2ccccc21,.,-99.5,.,.,.
COc1ccc(N2C(=O)CC(N3CCN(c4cccc(Cl)c4)CC3)C2=O)cc1 (stereo not given),.,.,.,.,.
CS/C(Nc1cc(Cl)ccc1Cl)=C(/C#N)C(=O)c1ccco1,5.86µM,.,.,3.29µM,.
CCNc1ncc2nc(CCc3ccccc3)c(=O)n(C[C@H]3CCCO3)c2n1,/,/,.,/,/
Cc1nc(NC(=O)COC(=O)/C=C/c2ccco2)c(Cl)cc1Cl,.,.,/,.,8.91µM
CN(Cc1ccccc1)C1=CC(=[N+]2CCCCC2)CC(C)(C)C1,0.329µM,-77.0,.,0.37µM,?
CC(C)c1ccc2oc(=O)cc(CN3CCN(c4ccccc4)CC3)c2c1,?,.,.,13µM,.
CCc1nnc(NC(=O)CN2CCN(S(C)(=O)=O)CC2)s1,.,.,?,?,.
Cc1c(C(=O)NCc2cccc([N+](=O)[O-])c2)sc(=O)n1Cc1ccccc1F,/,.,/,/,/
CCOc1ccc2[nH]c(=O)c(CN(CCN3CCCC3)C(=S)Nc3ccccc3OCC)cc2c1,?,-64,.,6.6µM,.
O=C(CN1C(=O)CSc2ccc(S(=O)(=O)N3CCCCC3)cc21)NCc1ccccc1,4.15µM,.,/,.,.
C[C@H](CO)N1C[C@H](C)[C@@H](CN(C)C(=O)NC2CCCCC2)Oc2c(NC(=O)Nc3ccc(C(F)(F)F)cc3)cccc2C1=O,/,.,/,/,/
CC(=O)c1ccc(-c2ccc(C(=O)NC3CCCCCC3)o2)cc1,?,.,.,?,22µM
CCc1nc2ccccc2n1CCc1ccccc1,.,?,.,?,.
CN(Cc1ccc(Cl)cc1Cl)C(=O)c1cccc(S(=O)(=O)N2CCN(c3ccccc3)CC2)c1,?,?,/,?,.
CCCC(=O)N1CCC1(C)C(=O)Nc1ccc(OC(F)F)cc1 (stereo not given),/,.,/,/,/
CCn1c(SCC(=O)N2CCCCC2C)nnc1-c1ccco1 (stereo not given),.,.,.,.,45µM
O=C(CSC1=NC2(CCCCC2)N=C1c1ccccc1)Nc1ccc2c(c1)OCCO2,?,.,.,10.4µM,.
CN(C(=O)/C=C/c1ccc2c(c1)OCO2)c1ccccc1,?,.,.,.,.
CCN(CC)CCn1c(-c2ccccc2)nc2c(NCc3ccccc3)nc(C)nc21,/,/,.,/,/
Fc1ccc(Nc2nc(SCc3cccc(Cl)c3)nc3ccccc23)cc1,/,-95,/,/,.
COc1ccc(-n2c(O)c(/C=N/NS(=O)(=O)c3ccc(C)cc3)c3ccccc3c2=O)cc1OC,?,?,.,?,.
CCC(=O)c1ccc(OCC(=O)Nc2ccccc2N2CCCCC2)cc1,.,.,/,?,.
SMILES,Pf growth 96h,HCMV antiviral,Giardia FBPA inh,Pf growth 48h,Sm TGR inh
CCN(C(=O)CN1C(=O)c2ccc([N+](=O)[O-])cc2C1=O)C1CCS(=O)(=O)C1 (stereo not given),.,.,/,.,.
CCC(c1nnnn1Cc1ccccc1)N(Cc1ccco1)Cc1cc2cc(OC)ccc2[nH]c1=O (stereo not given),.,.,.,?,?
COc1ccc(OC)c(S(=O)(=O)NCc2nc3nc(C)cc(C)n3n2)c1,13µM,.,.,.,.
Cc1ccccc1NCCC(=O)Nc1ccc(Cl)cc1,.,.,.,.,.
CCN(CC)C(=O)C1=C(C)N(CCCN2CCCC2=O)C(=O)C(CC(=O)NCc2ccco2)C1 (stereo not given),/,.,/,/,/
Cc1ccccc1C(O)c1ccncc1 (stereo not given),.,.,.,/,.
CC1(C)CC(=O)C=C(c2ccc(-c3cnn(Cc4ccccc4)c3)cc2)C1=O,/,.,/,/,/
CC1CCN(Cc2cc(=O)oc3ccc4ccccc4c23)CC1,8.3µM,.,.,7.4µM,.

# From PubChem
